{
  "source": "paper PMC4552634",
  "about": "“A New Set of Chemical Starting Points with Plasmodium falciparum Transmission-Blocking Potential for Antimalarial Drug Discovery” (PLoS ONE, 2015)",
  "note": "About 3,200 (25%) of roughly 13,000 compounds showed an effect of 50% or more. This is one part of the list.",
  "data": [
    {"test_system": "P. falciparum stage V gametocytes", "set-up": "BacTiter-Glo ATP luminescence viability of purified stage V gametocytes in 384-well plates, per cent inhibition versus DMSO", "details": "48 h, 5 µM; inhibitor", "units": {"% Inhibition": "%"}, "values": [
      {"smiles": "O=C(Nc1ccc(F)cc1)c1ccc(C(=O)NC2CCN(CC3CCCCC3)CC2)cc1", "note": "[TCMDC-136749]", "% Inhibition": -13.8},
      {"smiles": "Cc1ccc(-c2csc(C)n2)c(C)c1", "note": "[TCMDC-125751]", "% Inhibition": 2.132},
      {"smiles": "CC(C)(C)c1cc2cc(Nc3ccnc4cc(-c5nccs5)ccc34)ccc2[nH]1", "note": "[TCMDC-138349]", "% Inhibition": 14.13},
      {"smiles": "CCCCCCCC/C=C\\CCCCCCCC(=O)NCc1ccc(O)c(OC)c1", "note": "[TCMDC-124289]", "% Inhibition": 45.72},
      {"smiles": "CCCc1c(C(=O)NC2CCC(CN3CCC(c4c[nH]c5ccccc45)CC3)CC2)cnn1-c1ccc(Cl)cc1", "note": "(stereo not shown) [TCMDC-140261]", "% Inhibition": 29.96},
      {"smiles": "O=c1ccc(CNc2nc(NCCc3ccccc3)nc3ccc(Cl)cc23)c[nH]1", "note": "[TCMDC-136489]", "% Inhibition": 35.37},
      {"smiles": "CCN(Cc1ccc(-c2ccc(C(F)(F)F)cc2)cc1)C(=O)Cn1c(SCc2cccc(F)c2F)cc(=O)c2cc(CN3CCCCC3)ccc21", "note": "[TCMDC-141592]", "% Inhibition": 106.5},
      {"smiles": "CNCc1ccc(CN(C)c2nc(N)c3cc(OC)c(OC)cc3n2)cc1", "note": "[TCMDC-131896]", "% Inhibition": 48.14},
      {"smiles": "CN(C)CCOc1cc(O)c2c(c1)OC(C)(C)C=C2c1cccs1", "note": "[TCMDC-131331]", "% Inhibition": -14.82},
      {"smiles": "CCCCC(=O)N(CCOC)Cc1ccc(-c2ccc(CNCCC)cn2)cc1", "note": "[TCMDC-141536]", "% Inhibition": 72.35},
      {"smiles": "CCCN(CCC)CC(O)COc1ccccc1C(=O)Nc1ccccc1", "note": "(stereo not shown) [TCMDC-125708]", "% Inhibition": -0.1626},
      {"smiles": "Cc1cc2nc(NC3=NC4(c5ccccn5)N=C(Nc5nc6cc(C)c(C)cc6[nH]5)NC4(c4ccccn4)N3)[nH]c2cc1C", "note": "(stereo not drawn) [TCMDC-139105]", "% Inhibition": -75.39},
      {"smiles": "CC(C)CCn1c(Sc2ccc(C#N)c([N+](=O)[O-])c2)nnc1-c1ccc(N(C)C)cc1", "note": "[TCMDC-135617]", "% Inhibition": 45.75},
      {"smiles": "CS(=O)(=O)N1CC2(CCN(CCC(NC(=O)NCc3ccc(Cl)c(Cl)c3)c3ccc(Cl)c(Cl)c3)CC2)c2ccccc21", "note": "(stereo not drawn) [TCMDC-141769]", "% Inhibition": -4.824},
      {"smiles": "NCc1ccc(CNCc2ccc(-c3ccc(-c4nc5ccc(F)cc5[nH]4)cc3)cc2)cc1", "note": "[TCMDC-132810]", "% Inhibition": 33.23},
      {"smiles": "O=C(Nc1ccc2nc3n(c(=O)c2c1)CCCCC3)C(=O)N1CCN(c2ccc(F)cc2)CC1", "note": "[TCMDC-125293]", "% Inhibition": -18.55},
      {"smiles": "Oc1ccc(CCNc2nc(NCCCOc3cccc(-c4ccccc4)c3)nc(N3CCNCC3)n2)cc1", "note": "[TCMDC-134043]", "% Inhibition": -9.264},
      {"smiles": "CC1(C(=O)Nc2ccc([N+](=O)[O-])cc2O)CC2c3ccccc3C1c1ccccc12", "note": "(stereo not drawn) [TCMDC-124076]", "% Inhibition": -1.633},
      {"smiles": "COc1c(C2CCN(CCCCNC(=O)c3ccc(-c4ccc(C(F)(F)F)cc4)c(C(=O)OC(C)C)c3)CC2)ccc2c1CCCC2", "note": "[TCMDC-138744]", "% Inhibition": 32.47},
      {"smiles": "CCOC(=O)c1ccc(OCCOc2ccccc2)cc1", "note": "[TCMDC-125533]", "% Inhibition": 1.604},
      {"smiles": "Cc1cc(Oc2cc(NC(=O)c3sc4ncn(Cc5ccccc5F)c(=O)c4c3C)cc([N+](=O)[O-])c2)ccc1Cl", "note": "[TCMDC-125704]", "% Inhibition": 16.56},
      {"smiles": "O=S(=O)(c1ccccc1C(F)(F)F)C1CC2CCC(C1)N2S(=O)(=O)c1ccc(Cl)c(C(F)(F)F)c1", "note": "(stereo not shown) [TCMDC-134268]", "% Inhibition": 33.38},
      {"smiles": "CC(C)CCN(Cc1cncn1Cc1cccc(C(F)(F)F)c1)C(=O)c1cncc(-c2ccccc2)c1", "note": "[TCMDC-132458]", "% Inhibition": 37.01},
      {"smiles": "Nc1c2c(nc3ccc(NC(=O)CCCCCc4ccccc4)cc13)CCCC2", "note": "[TCMDC-139060]", "% Inhibition": -0.3465},
      {"smiles": "CCCC(=O)c1cnc2c(I)cccc2c1Nc1ccccc1C", "note": "[TCMDC-138960]", "% Inhibition": -3.378},
      {"smiles": "Fc1cccc(COc2ccc(Nc3ncnc4sc(C#Cc5ncc[nH]5)cc34)cc2Cl)c1", "note": "[TCMDC-135407]", "% Inhibition": -1.353},
      {"smiles": "Cc1ccnc(NC(c2cccc(Cl)c2Cl)c2ccc3cccnc3c2O)c1", "note": "(stereo not drawn) [TCMDC-123997]", "% Inhibition": 94.28},
      {"smiles": "Cc1nc2nc(N)nc(N)c2c(C)c1Cc1ccc(C(N)=O)cc1", "note": "[TCMDC-137641]", "% Inhibition": 15.14},
      {"smiles": "Cc1csc(-c2ncc(OC[C@@H](N)Cc3ccccc3)cc2-c2ccc3n[nH]c(C)c3c2)c1", "note": "[TCMDC-136087]", "% Inhibition": -8.857},
      {"smiles": "CC(=O)Nc1nc(C(=O)Nc2ccc(-c3cccc(-c4nc5ccc(C(F)(F)F)cc5[nH]4)c3)cc2)cs1", "note": "[TCMDC-137129]", "% Inhibition": -34.14},
      {"smiles": "COc1ccc(C)c(Nc2ccnc(Nc3ccc(-c4cnc[nH]4)cc3)n2)c1", "note": "[TCMDC-138695]", "% Inhibition": -34.59},
      {"smiles": "C=CC(C)C1OC(=O)c2cc(OC)cc(OC)c21", "note": "(stereo not shown) [TCMDC-138676]", "% Inhibition": 102.9},
      {"smiles": "CNCCCNCc1ccc(-c2ccc(F)c(Cl)c2)o1", "note": "[TCMDC-125237]", "% Inhibition": 65.13},
      {"smiles": "C[C@H](Cc1ccc(C[C@@H](C)NC[C@H](O)c2cccc(Cl)c2)cc1)NC[C@H](O)COc1ccccc1", "note": "[TCMDC-131549]", "% Inhibition": 104.7},
      {"smiles": "CCN(CC)Cc1cc(Nc2c3ccc(Cl)cc3nc3cccc(OC)c23)ccc1O", "note": "[TCMDC-139222]", "% Inhibition": 106.6},
      {"smiles": "CCC[C@@H]([C@@H](CC1CCCCC1)C(=O)N[C@H](C(=O)Nc1nccs1)C(C)(C)SCCNC(=O)OCC)N(O)C=O", "note": "[TCMDC-137778]", "% Inhibition": 36.34},
      {"smiles": "COc1ccc(-c2ccc(NC(=O)c3cccc(C#N)c3)cc2)cc1CN1CCCN(C)CC1", "note": "[TCMDC-132531]", "% Inhibition": 38.42},
      {"smiles": "Cc1[nH]c(C)c(-c2ccc(Oc3ccc(C(F)(F)F)cc3)cc2)c(=O)c1Br", "note": "[TCMDC-137406]", "% Inhibition": 68.39},
      {"smiles": "COc1cc(C(=O)N2COCC(CCCN3CCC(N4CCCC4)CC3)(c3ccc(Cl)c(Cl)c3)C2)cc(OC)c1OC", "note": "(stereo not shown) [TCMDC-141758]", "% Inhibition": 14.16},
      {"smiles": "O=C(Nc1ccc(C(F)(F)F)cc1)c1ccc(S(=O)(=O)NC2CCN(Cc3ccccc3)C2)cc1", "note": "(stereo not shown) [TCMDC-133675]", "% Inhibition": 7.046},
      {"smiles": "Cc1[nH]c(C)c(-c2ccc(-c3cccc(Cl)c3)nc2)c(=O)c1Cl", "note": "[TCMDC-136300]", "% Inhibition": 76.37},
      {"smiles": "CN(Cc1ccncc1)C(Cc1ccccc1)C1CCN(Cc2ccc(O)c(Cl)c2)CC1", "note": "(stereo not drawn) [TCMDC-124648]", "% Inhibition": -12.77},
      {"smiles": "N#Cc1ccc(CN2CCC(Oc3ccc(NC(=O)c4cccs4)cc3Cl)C2)cc1", "note": "(stereo not drawn) [TCMDC-133962]", "% Inhibition": 5.438},
      {"smiles": "O=c1cc(NCCCNCc2cccc(OC(F)(F)C(F)F)c2)[nH]c2ccccc12", "note": "[TCMDC-139419]", "% Inhibition": -24.87},
      {"smiles": "Cc1cc(N[C@@H](CC(C)C)C(=O)NCCOc2ccccc2)nc(NCC2CCCCC2)n1", "note": "[TCMDC-134919]", "% Inhibition": -82.39},
      {"smiles": "Cc1nc2nc(N)nc(N)c2c(C)c1Cc1ccc(C(F)(F)F)cc1", "note": "[TCMDC-137656]", "% Inhibition": -0.8923},
      {"smiles": "CC(C)(C)c1ccc(NC(=O)c2cccc(CN3CCN(Cc4cccc(O)c4)CC3)c2)cc1", "note": "[TCMDC-136604]", "% Inhibition": -36.18},
      {"smiles": "COc1ccc(-c2nc3ccc(C)nc3nc2-c2ccc(OC)cc2)cc1", "note": "[TCMDC-142014]", "% Inhibition": 17.71},
      {"smiles": "CC(=O)NCCCCC1NC2(C(=O)N(Cc3ccc(C(C)(C)C)cc3)c3ccccc32)C2C(=O)N(C3CCCCC3)C(=O)C12", "note": "(stereo not shown) [TCMDC-139771]", "% Inhibition": 5.053},
      {"smiles": "CCOC(=O)c1c(SCc2cccc(F)c2F)[nH]c2ccccc2c1=O", "note": "[TCMDC-141118]", "% Inhibition": 58.44},
      {"smiles": "CC(C)(C)CNc1noc(-c2sccc2Br)n1", "note": "[TCMDC-134187]", "% Inhibition": -20.57},
      {"smiles": "COc1cc(C(=O)Nc2ccc(-c3nc4ccccc4[nH]3)cc2)cc(OC)c1OC", "note": "[TCMDC-125796]", "% Inhibition": 51.37},
      {"smiles": "O=C(Nc1ccc(OC2CCN(Cc3ccsc3)C2)c(Cl)c1)c1ccc(F)cc1", "note": "(stereo not drawn) [TCMDC-133952]", "% Inhibition": 22.72},
      {"smiles": "O=C(Nc1cccc(-c2cccc(-c3nc4ccc(F)cc4[nH]3)c2)c1)Nc1ccc(F)c(F)c1F", "note": "[TCMDC-133233]", "% Inhibition": -45},
      {"smiles": "CCN(CCCN1CCCCC1)c1cc(C)nc(Nc2ccc(C)c(Br)c2)n1", "note": "[TCMDC-132436]", "% Inhibition": 25.65},
      {"smiles": "O=[N+]([O-])c1ccc(C=NNc2nc(Nc3ccccc3)nc(Nc3ccccc3)n2)o1", "note": "[TCMDC-125802]", "% Inhibition": 108.2},
      {"smiles": "O=C(NCCCCN1CCC(c2ccc3c(c2OCCO)CCCC3)CC1)c1ccc2oc(-c3ccc(C(F)(F)F)cc3)cc2c1", "note": "[TCMDC-138771]", "% Inhibition": 113.6},
      {"smiles": "CCN(CC)CCN(Cc1ccc(-c2ccc(C(F)(F)F)cc2)cc1)C(=O)Cn1c(CCc2cc(F)ccc2F)nc(=O)c2ccccc21", "note": "[TCMDC-140941]", "% Inhibition": 67.52},
      {"smiles": "O=C(Nc1cccc(-c2ccc(CN3CCCC3)cc2)c1)c1ccc(F)cc1", "note": "[TCMDC-132636]", "% Inhibition": -0.2818},
      {"smiles": "COc1cccc(C(=O)NC(NC(=S)Nc2ccc(OC)cc2[N+](=O)[O-])C(Cl)(Cl)Cl)c1", "note": "(stereo not shown) [TCMDC-124141]", "% Inhibition": 23.91},
      {"smiles": "O=C(C1CCCC1)N1CCOC(CCN2CCC(c3ccccc3)CC2)(c2ccc(Cl)c(Cl)c2)C1", "note": "(stereo not shown) [TCMDC-135327]", "% Inhibition": -12.01},
      {"smiles": "CC(C)CNCc1cccc(-c2ccc(CN(C(=O)NCCc3ccccc3)C3CCN(Cc4ccccc4)CC3)cc2)c1", "note": "[TCMDC-140622]", "% Inhibition": 85.53},
      {"smiles": "CC(C)N1CCC(N(Cc2ccc(-c3ccc(Cl)cc3)cc2)C(=O)Cn2c(CCc3cccc(F)c3F)nc(=O)c3ccccc32)CC1", "note": "[TCMDC-141368]", "% Inhibition": 117.4},
      {"smiles": "Cc1noc(C)c1-c1cccc(CNCc2cccc(-c3ccc(-c4nc5cccc(C)c5[nH]4)cc3)c2)c1.O=C(O)C(F)(F)F", "note": "[TCMDC-133056]", "% Inhibition": -10.48},
      {"smiles": "CCOc1cc(C(=O)NC2CCN(Cc3ccccc3)CC2)ccc1-c1nc2cc(Cl)c(Cl)cc2[nH]1", "note": "[TCMDC-140080]", "% Inhibition": -6.754},
      {"smiles": "CCNc1cc(C)nc(Nc2ccc(F)cc2)n1", "note": "[TCMDC-134008]", "% Inhibition": 39.4},
      {"smiles": "CCOc1ccc(NC(C)=O)c(O)c1", "note": "[TCMDC-125851]", "% Inhibition": 13.93}
    ]}
  ]
}
